We go through 4 compounds from PubChem BioAssay (EPA / NIEHS).

SMILES strings stand for the structures. Results filed as inconclusive are left out. Calls of active or inactive are those of the source. Rule for the calls, unless noted: active = hit-call score of the fitted dose curve at least 0.9, where 1 is the maximum; inconclusive = response in the unintended direction; inactive = score below 0.9.

Read-out in one test: TIMP1, TIMP1 (gene 7076)
Put plainly: LTEA_HepaRG_TIMP1: Life Technologies and Expression Analysis (LTEA) Assay for TIMP1 using HepaRG (AID 2283534; active = hit-call score of the fitted dose curve at least 0.9, where 1 is the maximum; inactive = score below 0.9). The settings on record: mRNA level, 48 h; actives raise or lower the signal. Summed up: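 Bidirectional change in TIMP1 transcript versus 0.5% DMSO, measured by TaqMan qRT-PCR with three housekeeping genes for normalization. HepaRG human liver cells dosed 48 h in duplicate, top concentration 100 uM with half-log dilutions.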

Read-out in test [1]: Tumor necrosis factor receptor 1 (TNFRSF1A), TNFRSF1A (gene 7132)
The experiment in a line: LTEA_HepaRG_TNFRSF1A: Life Technologies and Expression Analysis (LTEA) Assay for Tumor necrosis factor receptor 1 (TNFRSF1A) using HepaRG (AID 2283535; active = hit-call score of the fitted dose curve at least 0.9, where 1 is the maximum; inactive = score below 0.9). The settings on record: mRNA level, 48 h; actives raise or lower the signal. Summed up: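 mRNA measured by qRT-PCR (TaqMan, Fluidigm arrays) against ACTB/GAPDH/POLR2A housekeepers after 48 h chemical exposure of HepaRG cells. Top concentration 100 uM, half-log 8-point series, duplicates; vehicle 0.5% DMSO, both fit directions.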

Read-out in test [2]: Thyroid Hormone Responsive (THRSP), THRSP (gene 7069)
The experiment in a line: LTEA_HepaRG_THRSP: Life Technologies and Expression Analysis (LTEA) Assay for Thyroid Hormone Responsive (THRSP) using HepaRG (AID 2283536; active = hit-call score of the fitted dose curve at least 0.9, where 1 is the maximum; inactive = score below 0.9). The settings on record: mRNA level, 48 h; actives raise or lower the signal. Summed up: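 Differentiated human HepaRG cells were exposed in duplicate for 48 h in serum-free induction medium to eight concentrations (top 100 uM, half-log steps, 0.5% DMSO). Expression was quantified by TaqMan qRT-PCR, normalized to ACTB, GAPDH and POLR2A, with bidirectional fitting against DMSO.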

Read-out in test [3]: Cellular tumor antigen p53 (Homo sapiens) (UniProt P04637)
The experiment in a line: LTEA_HepaRG_TP53: Life Technologies and Expression Analysis (LTEA) Assay for Tumor Protein P53 (TP53) using HepaRG (AID 2283537; active = hit-call score of the fitted dose curve at least 0.9, where 1 is the maximum; inactive = score below 0.9). The conditions noted are these: mRNA level, 48 h; actives raise or lower the signal. Summed up: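 Differentiated HepaRG cells in serum-free induction medium exposed 48 h in duplicate to 8 half-log concentrations, top 100 uM, 0.5% DMSO. TP53 mRNA by TaqMan qRT-PCR (Fluidigm), normalized to ACTB, GAPDH, POLR2A; fitted bidirectionally versus DMSO.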

Read-out in test [4]: UDP glucuronosyltransferase (UGT1A1), UGT1A1 (gene 54658)
The experiment in a line: LTEA_HepaRG_UGT1A1: Life Technologies and Expression Analysis (LTEA) Assay for UDP glucuronosyltransferase (UGT1A1) using HepaRG (AID 2283538; active = hit-call score of the fitted dose curve at least 0.9, where 1 is the maximum; inactive = score below 0.9). The conditions noted are these: mRNA level, 48 h; actives raise or lower the signal. Summed up:
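Differentiated human HepaRG cells in serum-free induction medium were exposed in duplicate for 48 h to eight half-log concentrations up to 100 uM in 0.5% DMSO. UGT1A1 mRNA was quantified by TaqMan qRT-PCR, normalized to ACTB, GAPDH and POLR2A, and fitted bidirectionally against DMSO.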

Read-out in test [5]: UDP glucuronosyltransferase (UGT1A6), UGT1A6 (gene 54578)
Put plainly: LTEA_HepaRG_UGT1A6: Life Technologies and Expression Analysis (LTEA) Assay for UDP glucuronosyltransferase (UGT1A6) using HepaRG (AID 2283539; active = hit-call score of the fitted dose curve at least 0.9, where 1 is the maximum; inactive = score below 0.9). The settings on record: mRNA level, 48 h; actives raise or lower the signal. Summed up: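 Expression was quantified by TaqMan qRT-PCR on Fluidigm arrays with ACTB/GAPDH/POLR2A normalization and bidirectional fitting against 0.5% DMSO. HepaRG cells (~100,000/well) were treated in duplicate for 48 h at eight half-log concentrations up to 100 uM in serum-free induction medium.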

Read-out in test [6]: X-box binding protein 1 (XBP1), XBP1 (gene 7494)
Put plainly: LTEA_HepaRG_XBP1: Life Technologies and Expression Analysis (LTEA) Assay for X-box binding protein 1 (XBP1) using HepaRG (AID 2283540; active = hit-call score of the fitted dose curve at least 0.9, where 1 is the maximum; inactive = score below 0.9). The conditions noted are these: mRNA level, 48 h; actives raise or lower the signal. Summed up: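 XBP1 transcript by qRT-PCR (housekeeping-normalized: ACTB, GAPDH, POLR2A) after 48 h chemical treatment of HepaRG cells, 8-point half-log series topping at 100 uM, vehicle 0.5% DMSO. Gain and loss of signal fitted relative to DMSO.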

A short description of test [7]: LTEA_HepaRG_LDH_cytotoxicity: Cytotoxicity Assessment in the Life Technologies and Expression Analysis (LTEA) Assay (AID 2283563). Summed up:
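LDH release into culture medium read after 48 h chemical treatment of HepaRG cells. Duplicate wells, eight-point half-log series topping at 100 uM, 0.5% DMSO vehicle and baseline.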

Test [8] is described as follows: ATG_XTT_Cytotoxicity: Cytotoxicity Assessment in the Attagene TRANS-FACTORIAL HepG2 Assay (AID 2283584). The method in brief: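 Viability endpoint from XTT after 24 h chemical exposure of reporter-transfected human HepG2 liver cells; signal loss fitted relative to DMSO negative control.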
Test [9] is described as follows: TOX21_p53_BLA_p2_viability: Viability Assessment in the Tox21 HCT-116 p53 Agonism Beta-lactamase Assay, Phase 2 (AID 2283591).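 Note: compound exposure lasted 16 h at 37 °C; actives lower the ATP signal meaning cytotoxicity.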 Summed up: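 HCT-116 p53-bla cells (4000/well) rested 5 h at 37C, then received compounds in DMSO (217-fold dilution) for 16 h at 37C, 5% CO2. After the CCF4 read, CellTiter-Glo was added; ATP luminescence was read after 30 min at room temperature.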

The target of test [10] is Cellular tumor antigen p53 (Homo sapiens) (UniProt P04637). Put plainly: TOX21_p53_BLA_p2_ratio: Tox21 HCT-116 p53 Agonism Beta-lactamase Assay, Ratio, Phase 2 (AID 2283592). The method in brief:
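Gain-of-signal p53 agonism was scored from the beta-lactamase FRET ratio (460/530 nm, 405 nm excitation) in HCT116 cells treated 16 h at 37C, 5% CO2, with DMSO serving as negative control and baseline.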

Test [11] can be described thus: TOX21_p53_BLA_p3_viability: Viability Assessment in the Tox21 HCT-116 p53 Agonism Beta-lactamase Assay, Phase 3 (AID 2283593).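 Note: cells exposed to compound for 16 h before reading.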 The method in brief:
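HCT-116 cells (4000/well) rested 5 h at 37C, then got DMSO compounds by pin tool (217-fold dilution) for 16 h at 37C, 5% CO2. After the bla read, CellTiter-Glo was added and luminescence read at 30 min, room temperature.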

The target of test [12] is Cellular tumor antigen p53 (Homo sapiens) (UniProt P04637). The experiment in a line: TOX21_p53_BLA_p3_ratio: Tox21 HCT-116 p53 Agonism Beta-lactamase Assay, Ratio, Phase 3 (AID 2283596). Summed up:
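HCT116 p53-bla cells (4000/well) given compound in DMSO (217-fold dilution) after 5 h, incubated 16 h at 37C. CCF4-AM substrate 2 h at room temperature; 460/530 nm emission ratio, gain fitted against DMSO.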

The nature of test [13]: TOX21_p53_BLA_p4_viability: Viability Assessment in the Tox21 HCT-116 p53 Agonism Beta-lactamase Assay, Phase 4 (AID 2283597).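 Note: hits lower the luminescence signal meaning cytotoxicity.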 Summed up: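 Following a 16 h exposure at 37C, the treated HCT116 wells were first read for the FRET ratio. They were then lysed with CellTiter-Glo, and ATP luminescence was recorded after 30 min at room temperature.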
For test [14], the target named is Cellular tumor antigen p53 (Homo sapiens) (UniProt P04637). Put plainly: TOX21_p53_BLA_p5_ratio: Tox21 HCT-116 p53 Agonism Beta-lactamase Assay, Ratio, Phase 5 (AID 2283599). The method in brief: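 HCT-116 cells carrying a p53-inducible beta-lactamase reporter were seeded at 4000 cells/well and dosed after 5 h with compound in DMSO (217-fold dilution). After 16 h at 37C, CCF4-AM substrate was added for 2 h, and the 460/530 nm emission ratio was scored as gain-of-signal versus DMSO.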

The target is the same in test [15]. Put plainly: TOX21_p53_BLA_p4_ratio: Tox21 HCT-116 p53 Agonism Beta-lactamase Assay, Ratio, Phase 4 (AID 2283601). Summed up:
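HCT116 cells carrying an inducible beta-lactamase reporter were plated at 4000 cells/well, rested 5 h, then exposed to compounds in DMSO (217-fold dilution) for 16 h at 37C. CCF4-AM substrate was loaded 2 h at room temperature; 460/530 nm emission ratio scored gain-of-signal versus DMSO.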

A short description of test [16]: Tanguay_ZF_120hpf_MORT_legacy: (Legacy) Oregon State University Tanguay Lab 120 Hour Post-fertilization zebrafish Assay for Mortality (AID 2283633). The method in brief:
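Static waterborne exposure from 6 to 120 hpf at 28C of single dechorionated wild-type (5D) embryos per well, 0.64% DMSO final. Death recorded present/absent by brightfield at 24 and 120 hpf.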

Test [17] is described as follows: Tanguay_ZF_120hpf_YSE_legacy: (Legacy) Oregon State University Tanguay Lab 120 Hour Post-fertilization zebrafish Assay for Yolk Sac Edema (AID 2283634). Summed up:
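Presence or absence of yolk sac edema was recorded at 120 hpf in surviving larvae. These were wild-type Tropical 5D embryos, chorion removed at 4 hpf, held in static exposure at 28C from 6 hpf with 0.64% DMSO vehicle.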

Test [18] is described as follows: Tanguay_ZF_120hpf_AXIS_legacy: (Legacy) Oregon State University Tanguay Lab 120 Hour Post-fertilization zebrafish Assay for Body Axis Malformation (AID 2283635). Summed up: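 Binary scoring of axis defects at 120 hpf under brightfield, fitted positive versus DMSO. Tropical 5D embryos, chorion removed by pronase at 4 hpf, were singly exposed in sealed, dark plates at 28C from 6 hpf; DMSO 0.64% final.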

The nature of test [19]: TOX21_p53_BLA_p5_viability: Viability Assessment in the Tox21 HCT-116 p53 Agonism Beta-lactamase Assay, Phase 5 (AID 2283600). The method in brief: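 After the 460/530 nm beta-lactamase measurement, the wells received an ATP-detection luciferase reagent; signal was read 30 min later at RT. Compound treatment lasted 16 h on cells pre-incubated 5 h post-seeding.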

Sequence of Cellular tumor antigen p53 (Homo sapiens) (P04637 whole entry, looked up): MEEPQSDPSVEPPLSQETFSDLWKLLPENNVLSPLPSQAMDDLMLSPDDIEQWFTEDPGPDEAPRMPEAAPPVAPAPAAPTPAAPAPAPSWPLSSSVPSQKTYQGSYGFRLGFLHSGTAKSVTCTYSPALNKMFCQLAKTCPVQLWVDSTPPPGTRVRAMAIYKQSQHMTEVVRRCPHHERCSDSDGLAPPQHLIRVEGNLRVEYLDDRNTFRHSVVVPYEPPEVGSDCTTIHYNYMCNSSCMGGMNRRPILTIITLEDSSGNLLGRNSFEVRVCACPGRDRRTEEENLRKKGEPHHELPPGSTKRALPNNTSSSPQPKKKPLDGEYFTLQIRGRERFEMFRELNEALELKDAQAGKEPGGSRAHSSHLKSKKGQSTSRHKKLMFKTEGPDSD

For the compound `CCOC(=O)c1ccc(O)cc1`, the outcome with TIMP1, TIMP1 (gene 7076) was “inactive”; in test [1], “inactive”; in [2], “inactive”; in [3] it was “inactive”; in [4], “inactive”; in [5], “inactive”. For the same compound, the compound was classed as inactive in test [6], in test [7], in test [8], in test [9], in test [10] and in test [11]. The outcome in test [12], in test [13], in [14], in [15], in test [16] and in test [17] was inactive. Further, in test [18], the outcome was inactive.
Take `CCCOC(=O)NCCCN(C)C`: the outcome in the test with TIMP1, TIMP1 (gene 7076) was “inactive”; in test [1], “inactive”; in test [2], “inactive”; in [3], “inactive”; in test [4], “inactive”; in test [5] it was “inactive”. Moreover, the compound was called inactive in [6], in test [7], in test [9], in [10], in [11] and in test [12]. Also, the result in test [14], in [19], in [15], in [16], in [17] and in test [18] was inactive.
Regarding `CCSC(=O)N(CC(C)C)CC(C)C`, the outcome was “inactive” in the test with TIMP1, TIMP1 (gene 7076); “inactive” in test [1]; “inactive” in [2]; “inactive” in test [3]; “inactive” in test [4]; “inactive” in test [5]. Besides, the compound was classed as inactive in test [6], in test [7], in [12], in [13], in [14] and in [15]. Also, the outcome in test [16], in [17] and in [18] was inactive.
Regarding `COC(=O)CSc1cc(N=c2sc(=O)n3n2CCCC3)c(F)cc1Cl`, the outcome is “inactive” in the test with TIMP1, TIMP1 (gene 7076); “inactive” in [1]; “inactive” in test [2]; “inactive” in [3]; “inactive” in test [5]; “inactive” in [6]. Also, the compound was classed as inactive in [7], in test [9], in [10], in [11], in test [13] and in [19]. Besides, the compound was classed as inactive in test [16] and in [17]. The AC50 in test [4] was 41.4 µM (active).
